# Experimental data: PubChem BioAssay AID588342 (National Center for Advancing Translational Sciences (NCATS), 2011)
# In all, about 360,000 compounds went through this assay and about 25,000 (6.9%) were called active. Entries that show only a call come without a potency. Inconclusive results (about 9%) are left out. Calls come from the whole dose curve; as a rule, active = well fitted inhibition curve with a large enough effect; inconclusive = small, poorly fitted or top-dose-only effect; inactive = flat fitted curve, though single readings scatter. For the sample, actives were picked, then their nearest neighbours and some compounds at random.
# Molecular target: Luciferin 4-monooxygenase (Photinus pyralis) (UniProt P08659)
# Assay: qHTS profiling assay for firefly luciferase inhibitor/activator using purifed enzyme and Km concentrations of substrates (counterscreen for miR-21 project); note: nearly all actives have a fitted effect of over 55% in size
# Settings: purified FLuc, luminescence inhibition; series mostly up to 57.5 µM
# Source text: MLPCN Grant: 1 R21 NS059478-01 (miR-21 grant) Assay Provider: NCGC NCGC Assay Overview: Firefly (Photinus pyralis) luciferase is one of the most commonly used transcriptional reporters for a number of reasons. It is considered one of the more dynamically responsive reporters -that is, responsive to changes in reporter transcription - as it requires no post-translational modifications and is enzymatically active directly after protein synthesis (Wood, 1998). Additionally, the half-life of the luciferase protein is short relative to other reporter-gene products (Wood, 1995). Whereas reporters with long half-lives potentially allow for increased signal due to accumulation of reporter-gene product, once accumulated in the cell, dynamic changes in reporter-gene expression may be difficult to detect(Fan and Wood, 2007; Almond et al., 2004). It has been shown that wild-type P. pyralis luciferase has a half-life of approximately […] hours in mammalian cells (Thompson et al., 1991). Firefly luciferase reporter-gene assays are also generally considered one of the most sensitive assay types (Wood, 1995; Wood, 1998). Although light produced in a bioluminescence reaction is of lower intensity than that produced during fluorescence emission, this is offset by little to no background light inherent to luminescent assays. Thus the luciferase reporter can be expressed at much lower levels than fluorescent proteins while still providing robust signal. # However, it was initially observed, in 1991, by Thompson et al., that compounds that resemble the substrates of firefly luciferase (FLuc) can act as competitive inhibitors of the enzyme, and that these compounds, upon interaction with luciferase in the cell, can actually stabilize the protein and increase its half-life. Accumulated intracellular FLuc protein can be measured as an increase in luminescence signal, upon addition of detection reagents (which contain high concentrations of FLuc substrates) commonly used in high-throughput screening. In cell-based reporter gene assays that use FLuc as the reporter gene to quantitate the potential influence of a given compound against the target biology, this apparent increase in luminescence can mistakenly be interpreted as identification of a compound that is active against the target of interest. This is the case for the miR-21 FLuc reporter gene assay used to identify inhibitors of the miR-21 pathway (PubChem AID 2289) - compounds of interest will inhibit miR-21 biogenesis/expression or activity, and are identified by causing an increase in luminescence, due to increased FLuc translation. However, FLuc inhibitory compounds that stabilize the FLuc protein will give an identical read-out, making it difficult to distinguish compounds that are active against the target from those active against FLuc. Previous profiling work to determine the prevalence of compounds that affect FLuc enzymatic activity (PubChem AID 411) identified that ~3% of the MLSMR library (then at ~72K) inhibited FLuc. […] Since the MLSMR had grown to ~350K compounds, and since it was expected that a significant percentage of compounds found active in the miR-21 FLuc assay would be FLuc inhibitors, the library was screened for activity against FLuc using a biochemical assay of purified FLuc and KM concentrations of FLuc substrates (D-luciferin and ATP).
# NCGC Assay Protocol Summary: Reagents: 50mM Tris acetate, pH 7.5; 10mM Mg acetate; 10uM D-luciferin (Sigma #L9504); 10uM ATP; 0.01% Tween-20; 0.05% BSA; 10nM P. pyralis luciferase (Sigma #L9506) Control compounds used were two known firefly luciferase inhibitors (compounds (2) and (5) in Auld et al., 2010), and DMSO. […]
# Luciferin 4-monooxygenase (Photinus pyralis), sequence (P08659 whole entry, looked up): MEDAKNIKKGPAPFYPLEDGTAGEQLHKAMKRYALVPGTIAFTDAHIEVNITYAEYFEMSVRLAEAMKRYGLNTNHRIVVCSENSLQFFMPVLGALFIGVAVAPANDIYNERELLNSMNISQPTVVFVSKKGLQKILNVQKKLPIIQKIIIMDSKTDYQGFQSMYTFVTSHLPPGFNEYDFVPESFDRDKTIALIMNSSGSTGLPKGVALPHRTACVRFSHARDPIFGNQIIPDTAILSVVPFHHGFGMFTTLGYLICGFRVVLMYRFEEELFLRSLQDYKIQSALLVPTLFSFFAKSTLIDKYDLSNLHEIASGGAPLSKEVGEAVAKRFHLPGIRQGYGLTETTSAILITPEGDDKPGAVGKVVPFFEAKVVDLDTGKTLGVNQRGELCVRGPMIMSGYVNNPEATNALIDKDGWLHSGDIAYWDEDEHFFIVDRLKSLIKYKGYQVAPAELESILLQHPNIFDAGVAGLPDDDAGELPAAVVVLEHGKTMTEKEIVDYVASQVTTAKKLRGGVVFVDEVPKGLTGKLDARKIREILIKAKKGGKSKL
row,SMILES,Potency
1,CC(OC(=O)c1ccccc1NCCO)C(=O)Nc1ccnn1C(C)C (stereo unspecified),inactive
2,O=C(c1cc(-c2ccc(Cl)cc2)on1)N1CCN(c2ccccc2)CC1,10.7 µM (active)
3,Cc1nn(-c2ccc(F)cc2)c(-n2cccc2)c1C(=O)N1CCN(c2ccccc2)CC1,inactive
4,O=C(NCCc1c[nH]c2ccccc12)c1cc2ccccc2oc1=O,16.9 µM (active)
5,COc1ccc(CC(=O)N/N=C/c2cc([N+](=O)[O-])cc(Br)c2O)cc1,inactive
6,COc1ccc(NC(=O)c2cnc(Nc3ccc(C)c(Cl)c3)c3ccccc23)cc1OC,inactive
7,Fc1ccc2nc(N3CCCCC3)sc2c1,4.78 µM (active)
8,CN(C(=O)COC(=O)Cn1cnc2c1c(=O)n(C)c(=O)n2C)C1(C#N)CCCCC1,inactive
9,CCOc1ccc(N(CC)S(=O)(=O)N2CCCC(C(=O)NCc3ccc(SC)cc3)C2)cc1 (stereo unspecified),inactive
10,ClC1(Cl)CC1CSc1ncn[nH]1 (stereo unspecified),inactive
11,Cn1cc(S(=O)(=O)Nc2ccc(Cl)cc2Cl)c(=O)n(C)c1=O,inactive
12,Cc1noc2ncnc(NCc3ccccc3Cl)c12,inactive
13,Cc1cc(NC(=O)CCS(=O)(=O)c2ccc(F)cc2)no1,inactive
14,CC(=O)C1C(c2ccc(Cl)cc2)c2c(n[nH]c2C)CC1(C)O (stereo unspecified),inactive
15,CCc1ccc(Oc2coc3cc(OC(=O)c4cc5ccccc5oc4=O)ccc3c2=O)cc1,inactive
16,CCc1ccc(NC(=O)CCS(=O)(=O)c2cc3c(cc2Cl)NC(=O)CO3)cc1,inactive
17,O=C(O)c1ccc(/C=C2\SC(=S)N(NC(=O)c3ccc(Br)cc3)C2=O)cc1,inactive
18,COc1cc(OC)cc(C(=O)Nc2nnc(SCC(=O)NCC3CCCO3)s2)c1 (stereo unspecified),15.1 µM (active)
19,CC(Oc1ccc(Cl)cc1)C(=O)OCC(=O)Nc1ncc(Cl)cc1Cl (stereo unspecified),inactive
20,COc1ccc(NS(=O)(=O)c2cc(NC(=O)/C=C/c3cc(OC)c(OC)c(OC)c3)ccc2N2CCCCC2)cc1,inactive
21,Nc1nc(SCCOc2ccccc2)n[nH]1,inactive
22,CCCc1nn2c(=O)cc(COC(=O)c3ccc(NC(=O)COc4ccc(F)cc4)cc3)nc2s1,inactive

row,SMILES,Potency
1,CCN(CC)S(=O)(=O)c1ccc(C(=O)N=c2sc3cccc(OC)c3n2C)cc1,inactive
2,CCC1CCC2(CC1)NC(=O)N(CC(=O)Nc1ccc(OC)cc1)C2=O (stereo unspecified),inactive
3,COc1ccc(C(=O)NNC(=O)c2cnccn2)cc1[N+](=O)[O-],inactive
4,Cc1c(/C=N/N2C(=O)C3C4C=CC(C4)C3C2=O)c2ccccc2n1C (stereo unspecified),inactive
5,CCOc1ccc(CNC(=O)c2ccc(CS(=O)c3ccccc3)o2)cc1 (stereo unspecified),inactive
6,CCOC(=O)c1cc2c(=O)n3ccccc3nc2n(CC2CCCO2)c1=NC(=O)c1ccccc1Br (stereo unspecified),inactive
7,CC(C)c1ccc(Nc2ncccc2C#N)cc1,15.1 µM (active)
8,CCN(CC)CCNC(=O)c1cc2c(=O)oc3ccc(C)cc3c2s1,inactive
9,O=C(CN(CC1CCCO1)C(=O)CNS(=O)(=O)c1ccc(F)cc1)NCc1ccco1 (stereo unspecified),inactive
10,COc1ccc(C2C(=O)N(C3CCCCC3)CC(=O)N2Cc2ccccc2Cl)cc1OC (stereo unspecified),inactive
11,O=c1cc(CSc2ncn[nH]2)[nH]c2ccc(F)cc12,inactive
12,CCOC(=O)Cc1csc(NC(NC(=O)OCC)(C(F)(F)F)C(F)(F)F)n1,inactive
13,CCc1cc2c(cc3c(=O)n(CC(=O)N4CCN(c5cc(Cl)ccc5C)CC4)ncn32)s1,inactive
14,CN1CCN(c2oc(-c3ccc(COc4ccc(Cl)cc4)o3)nc2C#N)CC1,inactive
15,COc1ccc(CNC(=O)COc2ccccc2C(=O)c2cnn(-c3ccccc3)c2)cc1OC,5.36 µM (active)
16,CCc1ccc(NC(=O)CCNS(=O)(=O)c2cccs2)cc1,inactive
17,CCc1nc(SCC(=O)NNC(=O)c2ccc(C)cc2)c2ccccc2n1,inactive
18,Cc1nn(CC(=O)Nc2ccc3c(c2)OCO3)c(C)c1[N+](=O)[O-],inactive
19,COc1cc(NC(=O)c2nn(-c3ccc(C)cc3)c(=O)c3c2c2ccccc2n3C)cc(OC)c1OC,inactive
20,O=C(OCc1cc(=O)n2ccsc2n1)C1(c2ccc(Cl)cc2)CC1,inactive
21,N#Cc1ccccc1Sc1ccccc1C(=O)OCC(=O)NC1CCCCC1,inactive
22,COc1cc(OC)cc(C(=O)NCCSCc2ccco2)c1,inactive

row,SMILES,Potency
1,O=C(N/N=C/c1ccco1)c1ccc(NC(=O)C2CC2)cc1,inactive
2,O=C(O)/C=C/C(=O)NNc1ccc([N+](=O)[O-])cc1,inactive
3,Cc1ccccc1CNC(=O)Cn1c(C)c2cnn(-c3ccccc3)c(=O)c2c1C,inactive
4,COc1ccc(-c2csc(-c3c(N)c(C(=O)c4ccc(OC)c(OC)c4)n4ccccc34)n2)cc1,inactive
5,Cc1[nH]n(-c2ccccc2)c(=O)c1/C=N/NC(=O)c1ccoc1C,21.3 µM (active)
6,CC(=O)Nc1cc(C(=O)NCc2ccc(F)cc2Cl)ccc1Sc1ccc(Cl)cc1,inactive
7,CCCc1cc(=O)oc2cc(OCC(=O)Nc3ccc(CN4CCOCC4)cc3)c(Cl)cc12,inactive
8,Cc1ccc2nc(/C(C#N)=C/c3ccc(-c4ccc(C(=O)OC(C)C)cc4)o3)[nH]c2c1,inactive
9,CCCCCCC(=O)Nc1nc(C)c(-c2csc(Nc3cc(Cl)ccc3OC)n2)s1,inactive
10,CC1=C(C(=O)Nc2ccccc2Cl)C(c2cccs2)n2ncnc2N1 (stereo unspecified),inactive
11,COc1ccccc1OCC(=O)OCc1cc(-c2ccco2)on1,inactive
12,COc1ccccc1N1CCN(/N=C/c2ccc(O)cc2O)CC1,7.57 µM (active)
13,c1ccc2c(CSCc3nc4ccccc4[nH]3)cccc2c1,10.7 µM (active)
14,CCOC(=O)c1cnc(Nc2nc3ccccc3o2)nc1CSC(=S)N1CCCCC1,9.53 µM (active)
15,NC(=O)NC(CC(=O)NNC(=O)c1ccccn1)c1ccc(Cl)cc1 (stereo unspecified),inactive
16,COc1cccc2cc(C(=O)N(C)C)c(=O)oc12,inactive
17,O=C(Nc1ccc(Br)cn1)c1ccc([N+](=O)[O-])cc1Cl,13.5 µM (active)
18,Cc1ccc(C)c(OCc2cc(C(=O)N3CCN(c4cnccn4)CC3)no2)c1,inactive
19,CC(C)(C)c1ccc(C(=O)N2CCC(c3nc(-c4ccc(S(=O)(=O)N5CCCC5)cc4)no3)CC2)cc1,inactive
20,O=C(NC(Cc1ccccc1)C(=O)N1CCCC(C(F)(F)F)C1)c1ccccc1 (stereo unspecified),inactive
21,CC(=O)Nc1ccc(S(=O)(=O)NC(C)C(=O)OCCOc2ccc(F)cc2)cc1 (stereo unspecified),inactive
22,CCc1cccc(C)c1NC(=O)COC(=O)CC1CCCC1,inactive
